This is a sample that favours compounds with a hit; in the whole collection about 9.3% have one here.
HCV inhibitor: qHTS Assay for Inhibitors of Hepatitis C Virus (HCV) | AID 651820, 2012 | Potency, µM (highest dose often 41.8 µM), without a hit: at the highest dose activity change, negative = inhibition, most hits filed as inhibitors | hit rate 3.4% among 340,000 | Huh7.5.1 HCVcc-Cre infection, luciferase reporter, 44 h; note: potency is the fitted concentration of half-maximal effect
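Antiviral activity was scored by luciferase reporter output from cells infected with HCVcc-Cre (~0.5 moi) in presence of compound, 44 h infection period, cells seeded 1,000/well 4 h prior.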
VACV mCherry inh: qHTS for Stage-Specific Inhibitors of Vaccinia Orthopoxvirus: mCherry Reporter Primary qHTS. Vaccinia virus mCherry reporter infection, fluorescence. hit rate 0.63% among 310,000. Potency, µM (titrated, usually from 36.5 µM), for inactives: at the highest dose activity change, negative = inhibition, most hits filed as inhibitors; calls by dose curve; tested in A549 cells; note: potency is the fitted concentration of half-maximal effect; nearly all actives have a fitted effect of over 35% in size
HCMV antiviral: qHTS Assay for inhibitors of the human cytomegalovirus (HCMV) | HFF cells, HCMV-luciferase reporter, 72 h; active compounds read low | activity change, negative = inhibition, % at 57.5 µM | hit rate 4.5% among 410,000 | AID 1259415, 2018; in the data active = activity change below about -60%; inconclusive = no clear call, values can overlap the other calls; inactive = above about -39%
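Human foreskin fibroblasts infected with luciferase-reporter HCMV at MOI 1 PFU/cell, compounds at two doses. Luciferase measured 72 h post infection; normalized to buffer-only basal and Salinomycin (10uM) controls.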
VACV Venus inh: qHTS for Stage-Specific Inhibitors of Vaccinia Orthopoxvirus: Venus Reporter Primary qHTS | Potency, µM (titrated, usually from 36.5 µM), for inactives: top-dose activity change, negative = inhibition, most hits filed as inhibitors | AID 720580, 2013 | Vaccinia virus Venus reporter expression, fluorescence | hit rate 0.46% among 330,000; calls by dose curve; tested in A549 cells; note: potency is the fitted concentration of half-maximal effect; nearly all actives have a fitted effect of over 30% in size
FMDV inh: High Throughput Screening for Foot and Mouth Disease Virus Antivirals. hit rate 1.2% among 410,000. FMDV antiviral cell-based qHTS. Potency, µM (highest dose often 57.9 µM), for inactives: at the highest dose activity change, negative = inhibition, usual class: inhibitors. AID 1159524, 2015; calls by dose curve; tested in HEK293T cells; note: read-out not given here; potency is the fitted concentration of half-maximal effect; nearly all actives have a fitted effect of over 45% in size
Sm TGR block: qHTS Assay for the Inhibitors of Schistosoma Mansoni Peroxiredoxins | Schistosoma mansoni thioredoxin glutathione reductase (TGR), Q962Y6 | purified TGR, DTNB reduction, TNB absorbance 405 nm | Potency, µM (series often up to 114 µM), for inactives: top-dose activity change, negative = inhibition, most hits filed as inhibitors | hit rate 3% among 360,000 | AID 485364, 2010; note: potency is the fitted concentration of half-maximal effect; nearly all actives have a fitted effect of over 60% in size
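TGR 20 nM + NADPH 100 uM (dispensed conc.), cpd preinc 15 min RT; start with NADPH (500 uM addition) then DTNB (15 mM addition). Kinetic TNB absorbance, 405 nm filter. Four-parameter Hill fit across titration.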
Active calls of the source: *; i = inactive; ? = inconclusive; · = not tested or not shown; + = active, no number; [ ] = remark or other dose. Unless noted, calls come from the whole dose curve; as a rule, active = well fitted curve in the direction sought with a large enough effect; inconclusive = small, poorly fitted or top-dose-only effect, or another doubt; inactive = no such curve, though single readings can be large; an effect the other way counts as inactive or inconclusive. % is set by controls: 0 for no effect and ±100 for the full control effect.

SMILES	HCV inhibitor	VACV mCherry inh	HCMV antiviral	VACV Venus inh	FMDV inh	Sm TGR block
CCCCN1CC[C@H]2C=CC[C@@H](C(=O)N3CCOCC3)[C@H]2C1=O	0.56µM*	-3%	-25	-8%	-5%	·
Cc1ccc(NS(=O)(=O)c2ccc(C(=O)NC3CCN(Cc4ccccc4)CC3)cc2)cc1	?	?	-92*	?	?	·
COCCn1c(SCc2ccccc2Cl)nc2c1c(=O)[nH]c(=O)n2C	-24%	·	-34	?	?	-34%
CC(C)NC(=O)C1CCC(Cn2c(=O)c3sccc3n(CC(=O)N3CCCC3)c2=O)CC1 (stereo unspecified)	·	1%	-89*	-4%	5%	0%
O=S(=O)(NCc1ccccc1)NCc1ccccc1F	3%	i	4	-4%	49%	8%
O=C(O)CCc1ccc(-c2ccc(Br)cc2)o1	13%	·	61	·	18%	7.9µM*
COCCOC(=O)c1c(NC(=O)CNC2CCCc3ccccc32)sc(C(N)=O)c1C (stereo unspecified)	-14%	i	-14	0%	?	5%
COc1ccc(S(=O)(=O)NCC(=O)NCc2cc(=O)n(C)c(=O)n2C)cc1	10%	i	-7	-7%	-4%	0%
O=C(NCc1nc2ccccc2[nH]1)c1ccc(Cl)c(S(=O)(=O)N2CCCC2)c1	0%	-8%[1.46 µM]	-30	?	28%	4%
CC(C)c1oc(=O)cc2c1[C@@H](O)[C@H]1OC(=O)[C@@]3(C)CC[C@@H](O)[C@@]2(C)C13 (stereo partly specified)	?	?	-97*	4µM*	?	3%
Nc1nonc1-n1nnc(C(=O)N/N=C/c2cccc(Cl)c2)c1-c1cccs1	-5%	-6%	+	-19%	-6%	-5%
COc1cc2c(cc1NC(=S)Nc1cccc(C)c1)oc1ccccc12	8.9µM*	·	32	·	64%	-10%
O=C1CC(N2CCC(c3nc4ccccc4o3)CC2)C(=O)N1 (stereo unspecified)	1%	·	?	·	3%	35µM*
COc1cccc(CN2CC(C(=O)N(C)Cc3nc(C)cs3)CCC2=O)c1 (stereo unspecified)	-1%	·	-1	·	3%	0%
Fc1ccc(NC(=S)N2CCCN(c3ccc(C(F)(F)F)cn3)CC2)c(F)c1	0.5µM*	·	-80*	·	?	-12%
COc1cc2cc(CN(CCc3cccc(C)c3)C(=S)NCCCN(C)C)c(=O)[nH]c2cc1OC	?	i	-90*	-26%	-19%	-18%
COc1cc(C)cc(C(=O)C=Cc2ccccc2)c1O	-15%	-6%	37	-5%	32µM*	·
O=S(=O)(NCc1ccccc1)NCc1ccccc1	3%	-3%	-68*	-10%	21%	68%
Cc1ccc(Cn2c(C(CO)Nc3nc(-c4ccc(F)cc4)cs3)nc3ccccc32)cc1 (stereo unspecified)	?	-21%	-60*	?	-1%	·
CCN(CC)C(=O)CN(c1cc2c(cc1OC)oc1ccccc12)S(=O)(=O)c1ccc(C)cc1	?	·	76	-9%	61%	-1%
O=C(CCN1CCN(c2ccc([N+](=O)[O-])cc2)CC1)c1ccc(Cl)cc1	-9%	-29%	-12	-2%	15%	?
COc1ccc(NC(=O)C(=O)NCC2CCCN2S(=O)(=O)c2ccc(C)cc2)cc1 (stereo unspecified)	?	?	-85*	-25%	-23%	1%
COc1ccc(-c2cc(C(F)F)n3ncc(C(=O)Nc4ccc(C(=O)N5CCOCC5)cc4)c3n2)cc1	-13%	·	-68*	·	-18%	·
COc1ccc(-n2c(N)c(C(=O)NCc3ccco3)c3nc4ccccc4nc32)cc1	?	i	?	-15%	·	45µM*
O=C(CSc1nc2ccccc2s1)N/N=C/c1ccco1	6%	-13%	5	-22%	18%	-2%
CC1(C)CC(=O)C(c2c[nH]c3ccccc23)C(=O)C1	21%	-22%	17	-4%	25%	20µM*
COc1ccc(C(=O)NC(=S)Nc2cccc3nc(C)ccc23)cc1OC	-16%	·	-29	·	-36%	?
